Calls of active or inactive are those of the source.
Tests used:
[1] = system: Plasmodium falciparum Sir2 (PF13_0152, Sir2A); test: Plasmodium falciparum Sir2A binding compounds – biochemical, small-molecule microarray, 635 nm fluorescence, primary screen (AID 1098); conditions: fluorescence 635 nm, higher = more signal;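 further: score merges spot fluorescence intensity with its signal-to-noise ratio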
[2] = probe aDKK1 binding to arrayed compounds – biochemical, biotinylated probe, 635/667 nm fluorescence, primary screen (AID 1099); conditions: small-molecule microarray, higher = more signal;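 further: score merges 667nm spot fluorescence with signal to noise across triplicate slides; reference of the scale not given here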
[3] = probe aCHRDL2 binding to arrayed compounds – biochemical, biotinylated probe, 635/667 nm fluorescence, primary screen (AID 1100); conditions: small-molecule microarray, higher = more signal
[4] = change in splice reporter luminescence, either direction, cell-based, HEK293, spliceosome inhibition project, primary screen (AID 1101); conditions: HEK293 splicing luciferase reporter, 24 h, higher = more signal, called active from +8 up or from −8 down;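 further: HEK293 cells carrying a splicing-competent luciferase reporter gene; test concentration not given here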
[5] = biological target: Fibroblast growth factor 10 (Homo sapiens) (UniProt O15520); test: compounds binding fibroblast growth factor 10 – biochemical, small-molecule microarray, 635 nm fluorescence, primary screen (AID 1102); conditions: FGF10 binding, fluorescence 635 nm, higher = more signal
Chain of Fibroblast growth factor 10 (Homo sapiens) (O15520 whole entry, looked up): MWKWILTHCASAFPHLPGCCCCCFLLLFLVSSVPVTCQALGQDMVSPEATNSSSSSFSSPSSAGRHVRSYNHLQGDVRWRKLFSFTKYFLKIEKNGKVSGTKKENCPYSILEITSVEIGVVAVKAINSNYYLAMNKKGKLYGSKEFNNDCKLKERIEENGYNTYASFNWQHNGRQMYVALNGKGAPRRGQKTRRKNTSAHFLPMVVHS

[6] = system: glycogen synthase kinase-3 (GSK3A per assay name; protocol says GSK3B); test: compounds binding glycogen synthase kinase-3 – biochemical, small-molecule microarray, 635 nm fluorescence, GSK3A, primary screen (AID 1103); conditions: fluorescence 635 nm, higher = more signal; further: the record names both GSK3A and GSK3B
[7] = biological target: Epidermal growth factor receptor (Homo sapiens) (UniProt P00533); test: compounds binding epidermal growth factor receptor – biochemical, small-molecule microarray, 635 nm fluorescence, primary screen (AID 1104); conditions: EGFR binding, higher = more signal;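 further: score merges 667 nm emission intensity with spot signal to noise over triplicate slides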
Chain of Epidermal growth factor receptor (Homo sapiens) (P00533 whole entry, looked up): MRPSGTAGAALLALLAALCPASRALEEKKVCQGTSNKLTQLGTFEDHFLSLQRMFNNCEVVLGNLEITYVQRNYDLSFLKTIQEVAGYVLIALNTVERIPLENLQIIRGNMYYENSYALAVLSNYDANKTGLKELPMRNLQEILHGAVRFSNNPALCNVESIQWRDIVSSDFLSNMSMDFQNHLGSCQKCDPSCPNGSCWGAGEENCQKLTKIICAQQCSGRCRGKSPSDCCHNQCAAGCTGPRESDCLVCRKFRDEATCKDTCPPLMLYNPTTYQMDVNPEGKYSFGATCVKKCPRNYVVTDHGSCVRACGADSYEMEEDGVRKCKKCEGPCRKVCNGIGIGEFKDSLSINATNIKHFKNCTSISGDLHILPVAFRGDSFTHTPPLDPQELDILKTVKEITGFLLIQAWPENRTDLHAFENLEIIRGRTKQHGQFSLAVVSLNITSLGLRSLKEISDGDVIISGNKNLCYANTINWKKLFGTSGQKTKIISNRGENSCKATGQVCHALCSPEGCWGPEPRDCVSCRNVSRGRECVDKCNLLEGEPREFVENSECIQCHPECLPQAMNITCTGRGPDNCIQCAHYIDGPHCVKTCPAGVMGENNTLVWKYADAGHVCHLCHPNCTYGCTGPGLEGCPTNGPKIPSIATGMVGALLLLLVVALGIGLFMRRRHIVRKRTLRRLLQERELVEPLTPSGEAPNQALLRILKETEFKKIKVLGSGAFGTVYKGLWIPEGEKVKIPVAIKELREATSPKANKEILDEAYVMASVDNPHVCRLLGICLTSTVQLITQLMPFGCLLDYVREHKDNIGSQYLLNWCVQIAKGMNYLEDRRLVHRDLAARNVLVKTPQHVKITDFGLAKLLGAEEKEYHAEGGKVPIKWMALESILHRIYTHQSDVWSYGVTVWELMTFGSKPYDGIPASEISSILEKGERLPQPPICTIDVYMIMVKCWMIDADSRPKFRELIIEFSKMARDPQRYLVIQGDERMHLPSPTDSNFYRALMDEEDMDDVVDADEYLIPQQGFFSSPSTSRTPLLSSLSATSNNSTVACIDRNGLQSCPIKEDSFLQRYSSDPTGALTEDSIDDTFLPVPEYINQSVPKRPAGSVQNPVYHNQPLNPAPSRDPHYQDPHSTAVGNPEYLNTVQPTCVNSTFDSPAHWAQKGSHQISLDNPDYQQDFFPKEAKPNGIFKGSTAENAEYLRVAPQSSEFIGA

[8] = biological target: Follistatin-related protein 3 (Homo sapiens) (UniProt O95633); test: compounds binding follistatin-related protein 3 – biochemical, small-molecule microarray, 635 nm fluorescence, primary screen (AID 1105); conditions: FSTL3 binding, higher = more signal;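 further: score merges emission near 667 nm and signal to noise per printed spot across three slides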
Chain of Follistatin-related protein 3 (Homo sapiens) (O95633 whole entry, looked up): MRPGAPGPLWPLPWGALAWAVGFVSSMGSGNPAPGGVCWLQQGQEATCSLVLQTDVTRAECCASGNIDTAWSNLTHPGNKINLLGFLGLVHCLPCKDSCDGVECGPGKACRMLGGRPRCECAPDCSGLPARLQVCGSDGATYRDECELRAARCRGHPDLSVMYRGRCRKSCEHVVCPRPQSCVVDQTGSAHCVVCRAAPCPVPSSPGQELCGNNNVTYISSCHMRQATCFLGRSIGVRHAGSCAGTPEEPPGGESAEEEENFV

[9] = biological target: Dickkopf-related protein 1 (Homo sapiens) (UniProt O94907); test: small molecules binding DKK1 protein – biochemical, small-molecule microarray, 635 nm fluorescence scan, primary screen (AID 1106); conditions: higher = more signal;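 further: score merges emission near 667 nm with signal to noise over three replicate slides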
Chain of Dickkopf-related protein 1 (Homo sapiens) (O94907 whole entry, looked up): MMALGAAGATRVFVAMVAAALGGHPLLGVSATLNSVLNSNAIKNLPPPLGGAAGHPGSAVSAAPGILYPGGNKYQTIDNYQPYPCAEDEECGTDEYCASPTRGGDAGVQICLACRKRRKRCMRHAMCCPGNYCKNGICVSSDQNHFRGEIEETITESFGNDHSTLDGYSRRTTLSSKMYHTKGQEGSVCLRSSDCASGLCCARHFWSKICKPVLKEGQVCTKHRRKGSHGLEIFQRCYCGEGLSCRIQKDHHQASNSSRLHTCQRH

[10] = system: Inhibin beta A chain (activin A); test: small molecules binding activin A – biochemical, small-molecule microarray, 635 nm fluorescence scan, primary screen (AID 1107); conditions: INHBA, higher = more signal;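 further: mouse activin A protein probed at 4.33 µg/mL on printed slides; score merges bound-protein fluorescence near 667 nm with spot signal-to-noise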

SMILES | composite z-score [1] | composite z-score [2] | composite z-score [3] | z-score [4] | composite z-score [5] | composite z-score [6] | composite z-score [7] | composite z-score [8] | composite z-score [9] | composite z-score [10]
CO[C@H]1O[C@H](CO)[C@@H](OC(=O)Nc2ccc3c(c2)OCO3)[C@H](OC(=O)Nc2ccccc2-c2ccccc2)[C@@H]1OC(=O)Nc1ccccc1-c1ccccc1 | 1.29 | 0.277 | 0.542 | 0.176 (inactive) | 1.38 | 1.15 | 0.23 | 0.936 | 0.271 | -0.548
O=C1C[C@@H](O)[C@@H](O)[C@@H]2[C@@H]3C(=O)N(c4cccc(Oc5ccccc5)c4)C(=O)[C@@H]3CC[C@@H]12 | 0.87 | -0.0115 | -0.464 | 0.0249 (inactive) | 0.806 | 0.655 | 0.387 | 0.925 | 0.987 | -0.0789
CO[C@H]1COC(=O)CC=C[C@H](C)[C@@H](NS(=O)(=O)c2ccc(C)cc2)COC(=O)CC=C[C@@H]1C | 0.219 | -0.257 | -0.674 | -2.06 (inactive) | 0.582 | 0.528 | 0.853 | 0.579 | 0.761 | 0.257
CN(C)CCCNC(=O)[C@@H]1c2ccccc2C(=O)N(Cc2ccccc2)[C@H]1c1ccc(CO)cc1 | 0.0072 | 0.189 | 0.341 | -0.00771 (inactive) | -0.952 | -0.383 | -0.254 | 0.433 | -0.354 | 1.33
C=C(/C(=C/C[C@@H](OC(=O)c1ccncc1)c1ccc(OCCO)cc1)c1cnc2ccccc2c1)C(C)C | 1.2 | -0.144 | -0.216 | -2.87 (inactive) | 1.54 | 1.28 | 0.419 | 1.24 | 0.824 | 1.56
C#CCCCON=C1C[C@@H](O)[C@@H](O)[C@@H]2[C@@H]3C(=O)N([C@@H](C)c4ccccc4)C(=O)[C@@H]3CC[C@H]12 | 0.933 | -0.253 | -0.483 | -1.28 (inactive) | 0.478 | 0.283 | 0.474 | 0.921 | 0.618 | 0.551
COC(=O)[C@H](C)NC(=O)[C@@H](C)CO | 0.241 | 0.0939 | -0.469 | 0.364 (inactive) | 0.572 | 0.844 | 0.499 | 0.258 | 0.338 | -0.776
CO[C@@H]1COC(=O)CCC[C@@H](C)[C@H](OC)COC(=O)CCC[C@H]1C | 0.691 | -0.224 | -0.755 | 0.349 (inactive) | 0.0939 | 0.534 | 0.379 | 0.715 | 0.731 | -0.0672
C[C@H](c1ccccc1)N1C(=O)[C@H]2[C@H]3[C@H](O)[C@H](O)CC(=O)[C@@H]3CC[C@H]2C1=O | -0.0226 | -0.0352 | -0.394 | 0.737 (inactive) | 0.615 | -0.0137 | 0.268 | 0.344 | 0.822 | -1.79
COCCOC(=O)N1C(=O)[C@@]2(c3cc(C#Cc4ccc(OC)cc4)ccc31)[C@H](c1ccc(O)cc1)N1[C@H](c3ccccc3)[C@H](c3ccccc3)OC(=O)[C@H]1[C@@H]2C(N)=O | 1.49 | -0.0422 | -0.21 | -1.95 (inactive) | 1.1 | 1.25 | 0.655 | 1.4 | 0.56 | 0.213
CC(C)C[C@@H]1NC(=O)[C@H]2C[C@@H](C(=O)NCCCCCCN(C)C)[C@@H](c3cccc(OCCO)c3)N2C1=O | 1.5 | 0.346 | 0.124 | -0.152 (inactive) | 1.01 | 1.21 | 0.317 | 1.35 | 1.74 | 1.1
CN1C(=O)[C@@]2(CCC(=O)OC(C)(C)C)N=C(c3ccc(OCCCO)cc3)O[C@H]2c2ccccc21 | 1.26 | 0.0179 | 0.457 | -0.0334 (inactive) | 0.788 | 1.33 | 0.181 | 0.529 | -0.0485 | 1.03
COC(=O)[C@]1(CO)N=C(c2ccc(OCCCO)cc2)O[C@@H]1c1ccccc1N=[N+]=[N-] | 0.428 | 0.341 | 0.194 | -0.121 (inactive) | 1.36 | 0.521 | 0.384 | 0.393 | 0.356 | 0.653
CCOC(=O)CCN1C(=O)[C@H]2[C@H]3[C@H](O)C=CC(=O)[C@@H]3CC[C@H]2C1=O | 0.0705 | -0.222 | -0.437 | -0.173 (inactive) | 0.605 | 0.323 | 0.678 | 0.518 | 0.541 | -0.0901
COC(=O)C1=CCC(c2cccc(Cl)c2)O1 (stereo not given) | 1.15 | -0.138 | 0.381 | -1.15 (inactive) | 0.044 | -0.842 | -0.412 | -0.578 | -0.476 | 1.09
CN1C(=O)C2C(C1=O)C1C=C(CCCO)C2C(c2ccc(CN3CCCC3)cc2)N1C (stereo not given) | -0.583 | -0.32 | -0.268 | -0.451 (inactive) | -0.684 | -0.0315 | -0.576 | -0.186 | 0.142 | 0.523

SMILES | composite z-score [1] | composite z-score [2] | composite z-score [3] | z-score [4] | composite z-score [5] | composite z-score [6] | composite z-score [7] | composite z-score [8] | composite z-score [9] | composite z-score [10]
CCc1cc2c(nc1CC)CCN(CCC(C)=NO[C@@H](C)c1cc(-c3c(C)cc(C)cc3C)no1)C2 | 0.856 | -0.227 | -0.286 | -0.596 (inactive) | -0.328 | -0.562 | -0.408 | -0.473 | -0.107 | 0.711
C/C=C\[C@@H](NCc1ccccc1Br)[C@@H](O)Cc1ccccc1 | 0.556 | 0.41 | 1.19 | -0.307 (inactive) | -1.69 | -0.683 | -1.37 | -1.69 | -1.58 | 0.0067
CCOC(=O)CCN1C(=O)[C@H]2[C@H]3[C@H](O)[C@H](O)CC(=O)[C@H]3CC[C@H]2C1=O | -0.0527 | -0.202 | -0.723 | -1.11 (inactive) | 0.685 | 0.765 | 0.4 | 0.565 | 0.745 | -0.0903
COCCCNC(=O)[C@]1(CCC(=O)OC(C)(C)C)N=C(c2ccc(OCCCO)cc2)O[C@@H]1c1ccccc1N=[N+]=[N-] | 1.31 | 0.314 | 0.999 | -1.14 (inactive) | 1.29 | 1.33 | 0.287 | 1.06 | 0.0998 | 0.772
CC(C)=CCCC(C)=CCON=C1[C@H]2CCn3c(=O)n(C)c(=O)n3[C@H]2[C@H](O)[C@@H]2O[C@H]12 | 0.819 | -0.317 | -0.378 | 0.709 (inactive) | 0.868 | 1.26 | 0.779 | 1.05 | 0.921 | 0.832
COC(=O)[C@@]1(Cc2ccc(OC)cc2)[C@H]2c3cc(C(=O)N4CCCC4)n(Cc4cc(F)c(F)c(F)c4)c3C[C@H]2CN1C(=O)c1ccccc1 | 1.08 | 2.47 | 1.59 | -1.28 (inactive) | 1.15 | 1.3 | 1.12 | 1.32 | -0.279 | 0.835
CO[C@H]1COC(=O)[C@H](C)NC(=O)[C@@H](C)COC(=O)CC=C[C@@H]1C | 1.38 | -0.369 | -0.786 | -0.794 (inactive) | 0.63 | 0.857 | 0.767 | 0.0078 | 0.829 | -0.249
O=C1[C@H]2[C@H]3[C@H](O)[C@H](O)CC(=NO[C@@H]4O[C@H](CO)[C@@H](O)[C@H](O)[C@H]4O)[C@H]3CC[C@H]2C(=O)N1Cc1ccc2c(c1)OCO2 | 0.381 | 0.215 | 0.821 | -0.0194 (inactive) | -0.0585 | -0.417 | -0.678 | -0.387 | -0.899 | -0.401
CCOC(=O)[C@H](Cc1ccccc1)NC(=O)CCC1CC(OC(=O)NCc2ccc3c(c2)OCO3)CC2(CCCC(COC(=O)NCC3CCCCC3)O2)O1 (stereo not given in full) | 0.599 | -0.151 | -0.5 | -0.481 (inactive) | 0.802 | 1.27 | 0.44 | 1.05 | 0.655 | -0.0031
O[C@@H](Cc1ccccc1)[C@H]1C2C=CCCC(c3ccccc3)=C2CN1Cc1cccc(Cl)c1 (stereo not given in full) | 0.0167 | -0.0232 | 0.7 | -0.205 (inactive) | 0.653 | 0.913 | 0.21 | 0.847 | 0.473 | 0.264
CC(CCN1CCCCc2nc(C)c(C)cc21)=NOC(C)CN1CCCc2nc(C)c(C)cc21 (stereo not given) | 1.53 | 0.699 | -0.324 | 0.506 (inactive) | 1.35 | 1.32 | 1.56 | 1.47 | 1.05 | 1.5
O=C1[C@H]2[C@H]3[C@H](O)[C@H](O)CC(=NOCc4ccccc4)[C@H]3CC[C@H]2C(=O)N1c1cccc(Oc2ccccc2)c1 | 0.669 | -0.421 | -0.469 | 0.639 (inactive) | 0.787 | 0.596 | 0.349 | 0.911 | 0.487 | -0.0134
CCc1cc2c(nc1CC)CCN(CCC(C)=NOC(C)CN1CCCc3nc(C)c(C)cc31)C2 (stereo not given) | 1.05 | 0.612 | -0.242 | 0.211 (inactive) | 1.04 | 1.06 | 1.16 | 1.32 | 1.03 | 1.59
C=COC[C@H]1CN2[C@@H](CC[C@@H](C)[C@@H]2c2ccc(Br)cc2)C(=O)O1 | 0.729 | -0.41 | -0.601 | -1.09 (inactive) | 0.273 | 0.665 | 0.498 | 0.694 | 0.928 | 0.611
COCC1=C2[C@@H](CCc3ccccc3)OB(O)C[C@@H]2n2c(=O)n(-c3ccccc3)c(=O)n2C1 | 0.48 | -0.32 | -0.448 | 0.184 (inactive) | 0.511 | -0.114 | 0.492 | 0.444 | 0.374 | 0.632
CN(C)c1ccc(C(O)C2C=CC3C(=O)N(c4ccccc4)C(=O)C3N2Nc2ccccc2F)cc1 (stereo not given) | 1.58 | 0.407 | 0.792 | -0.947 (inactive) | -0.235 | 1.23 | -0.675 | 0.206 | -0.606 | 0.941

From PubChem BioAssay
